Results filed as inconclusive are left out. A call without a number means that no potency is given here. Activity calls are given as the source filed them. The call rests on the fitted dose curve; in most records, active means well fitted cell-killing curve with a large enough effect; inconclusive means small, poorly fitted or top-dose-only effect, or effect the other way; inactive means no such curve, though single readings can be large or run the other way. *1 amine or outer side, *2 acyl side, *3 side chain or, on linkers, in order; H or OH if unused. Where a SMILES comes first, the peptide text is derived from it. Bridges are numbered along the chain shown (N, C = ends). Roman numbers before positions name the chains, in order. [ ]: non-standard residue; d: D form. Actinocin(9to1) = Cc1c2oc3c(C)ccc(C(=O)[*:1])c3nc-2c(C(=O)[*:2])c(N)c1=O; NMeV = CN[C@H](C(=O)O)C(C)C; Sar = CNCC(=O)O
System: C33A
Test: Confirmatory qHTS for gynecologic anti-cancer compounds from libraries of approved drugs and bioactive compounds; further: nearly all actives have a fitted effect of over 55% in size
Conditions: gynecologic cancer cell panel viability, ATPlite luminescence, 48 h; series mostly up to 57.6 µM
Outline: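 Cells (1,000/well) plated 16 h, then exposed 48 h at 37 °C to 11 concentrations (1:3) from 57.5 uM to 0.977 nM. Viability by ATPlite luminescence after 15 min; IC50 derived, with HEK 293T used for selectivity index.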
Potency means the concentration at half of the fitted maximal effect.

SMILES | Potency
N=C(N)c1ccc(OCCCCCOc2ccc(C(=N)N)cc2)cc1 | inactive
O=C1N(c2ccccc2)c2ccccc2C1(Cc1ccncc1)Cc1ccncc1 | inactive
COc1ccc2c(c1OC)C(=O)O[C@@H]2[C@H]1c2c(cc3c(c2OC)OCO3)CCN1C | inactive
COc1ccc(CCC(=O)c2c(O)cc(O[C@@H]3O[C@H](CO)[C@@H](O)[C@H](O)[C@H]3O[C@@H]3O[C@@H](C)[C@H](O)[C@@H](O)[C@H]3O)cc2O)cc1O | inactive
COc1ccccc1N1CCN(CC(O)COc2cccc3ccccc23)CC1 (stereo not given) | inactive
Cn1cc(-c2ccc3ncc(Cc4ccc5ncccc5c4)n3n2)cn1 | inactive
O=c1cc(CN2CCOCC2)occ1OCCCCCSc1ccnc2cc(C(F)(F)F)ccc12 | inactive
COC(C(=O)N1Cc2[nH]nc(NC(=O)c3ccc(N4CCN(C)CC4)cc3)c2C1)c1ccccc1 (stereo not given) | inactive
CO[C@@]12[C@H](COC(N)=O)C3=C(C(=O)C(C)=C(N)C3=O)N1C[C@@H]1N[C@@H]12 | inactive
O=C(c1ccc(F)c(F)c1Nc1ccc(I)cc1F)N1CC(O)([C@@H]2CCCCN2)C1 | 27.3 µM (active)
COc1c(C)c2c(c(O)c1C/C=C(\C)CCC(=O)O)C(=O)OC2 | inactive
CC(=O)NCC(=O)N1C2CCC1c1cc(Nc3ncc(C(F)(F)F)c(NC4CCC4)n3)ccc12 (stereo not given) | inactive
COc1cc2c(cc1-c1c(C)noc1C)ncc1[nH]c(=O)n(C(C)c3ccccn3)c12 (stereo not given) | inactive
C[C@]12CCC(=O)C=C1[C@@H]1C[C@@H]1[C@H]1[C@@H]3[C@@H]4C[C@@H]4[C@@]4(CCC(=O)O4)[C@@]3(C)CC[C@@H]12 | inactive
CC(Oc1ccc2[nH]nc(/C=C/c3cnn(CCO)c3)c2c1)c1c(Cl)cncc1Cl (stereo not given) | inactive
CC(=O)OC12COC1CC(O)C1(C)C(=O)C(O)C3=C(C)C(OC(=O)C(O)C(NC(=O)OC(C)(C)C)c4ccccc4)CC(O)(C(OC(=O)c4ccccc4)C21)C3(C)C (stereo not given) | inactive
CC[C@]1(O)C[C@H]2CN(CCc3c([nH]c4ccccc34)[C@@](C(=O)OC)(c3cc4c(cc3OC)N(C=O)[C@H]3[C@@](O)(C(=O)OC)[C@H](OC(C)=O)[C@]5(CC)C=CCN6CC[C@]43[C@@H]65)C2)C1 | 0.306 µM (active)
CCC1=CC2CN(C1)Cc1c([nH]c3ccccc13)[C@@](C(=O)OC)(c1cc3c(cc1OC)N(C)[C@H]1[C@@](O)(C(=O)OC)[C@H](OC(C)=O)[C@]4(CC)C=CCN5CC[C@]31[C@@H]54)C2 (stereo not given in full) | 0.211 µM (active)
Cc1ccc(C(=O)Nc2ccc(CN3CCN(C)CC3)c(C(F)(F)F)c2)cc1C#Cc1cnc2cccnn12 | 19.3 µM (active)
CC(C)Oc1ccc(C(=O)NC(CNC(=O)CN(C)C)Cc2ccc(-c3cn4cccc(C(C)O)c4n3)cc2)cc1Cl (stereo not given) | inactive
CCN1CCN(Cc2ccc(Nc3ncc(F)c(-c4cc(F)c5nc(C)n(C(C)C)c5c4)n3)nc2)CC1 | inactive
CC(C)(C(=O)NCC(F)(F)C(F)(F)F)C(=O)NC1C(=O)Nc2ccccc2-c2ccccc21 (stereo not given) | inactive
Cn1c(=O)c(F)c(Nc2ccc(I)cc2F)c2c(=O)n(CC(O)CO)cnc21 (stereo not given) | inactive
Cc1c2oc3c(C)ccc(C(=O)N[C@@H]4C(=O)N[C@H](C(C)C)C(=O)N5CCC[C@H]5C(=O)N(C)CC(=O)N(C)[C@@H](C(C)C)C(=O)O[C@@H]4C)c3nc-2c(C(=O)N[C@@H]2C(=O)N[C@H](C(C)C)C(=O)N3CCC[C@H]3C(=O)N(C)CC(=O)N(C)[C@@H](C(C)C)C(=O)O[C@@H]2C)c(N)c1=O (I: T[dV]P[Sar][NMeV] / II: T[dV]P[Sar][NMeV]; ester I:1-I:C, II:1-II:C; linker I:N-II:N via Actinocin(9to1)) | 0.385 µM (active)
O=C1NC(=O)C(c2cnc3ccccn23)=C1c1cn2c3c(cccc13)CN(C(=O)N1CCOCC1)CC2 | inactive
Cc1cc(C2CCCCC2)n(O)c(=O)c1 | 7.03 µM (active)
C[C@@]1(C(=O)Nc2ccc(F)nc2)CCCN1c1nc(Nc2cc(C3CC3)[nH]n2)c2cccn2n1 | inactive
COc1cc(N2CCC(N3CCN(C)CC3)CC2)ccc1Nc1ncc(Cl)c(Nc2ccccc2S(=O)(=O)C(C)C)n1 | 27.3 µM (active)
Cn1cnc2c(F)c(Nc3ccc(Br)cc3Cl)c(C(=O)NOCCO)cc21 | inactive
CC(C)C[C@H](NC(=O)[C@H](CCc1ccccc1)NC(=O)CN1CCOCC1)C(=O)N[C@@H](Cc1ccccc1)C(=O)N[C@@H](CC(C)C)C(=O)[C@@]1(C)CO1 | 6.11 µM (active)

— PubChem BioAssay AID1345085 (National Center for Advancing Translational Sciences (NCATS), 2018)
